Data on eight compounds can be found in PubChem BioAssay (NCI).

Compounds without any hit were thinned out: in the full panel of roughly 83,000, 20% have a hit.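 How to read the values: 0–100, growth inhibition (40 = 60% inhibited); 0, no net growth; -100 to 0, cell death (-40 = 40% of starting cells died; -100 = all dead).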 Unmarked numbers belong to inactive results. Activity calls are given as the source filed them. The calls were made as follows: active = growth percent below 10; inactive = the rest.

Test in all cases: NCI-60 one-dose screen, 48 h (100 = growth as untreated, 0 = no growth, -100 = all killed)
The test system of one experiment is K-562 leukemia. Particulars: 10 µM unless noted.
The subject of the next experiment is MALME-3M melanoma. The following applies: 10 µM unless noted.
For the next experiment, the system named is RXF 393 renal. The following applies: 10 µM unless noted.
The test system of the next experiment is SF-295 CNS. Particulars: 10 µM unless noted.
Another experiment relates to UACC-257 melanoma. Particulars: 10 µM unless noted.
For the next experiment, the system named is HCT-15 colon. Particulars: 10 µM.
The test system of another experiment is UACC-62 melanoma. Particulars: 10 µM unless noted.
A further experiment relates to LOX IMVI melanoma. The following applies: 10 µM unless noted.
A further experiment has as its system SK-MEL-2 melanoma. Particulars: 10 µM unless noted.
For a further experiment, the system named is TK-10 renal. The following applies: 10 µM unless noted.
Another experiment has as its system ACHN renal. Particulars: 10 µM unless noted.
The next experiment concerns A498 renal. Particulars: 10 µM unless noted.
For the next experiment, the system named is HL-60(TB) leukemia. The following applies: 10 µM unless noted.
In a further experiment the test system is MOLT-4 leukemia. The following applies: 10 µM.
In the next experiment the test system is OVCAR-8 ovarian. The following applies: 10 µM unless noted.
The test system of a further experiment is OVCAR-4 ovarian. The following applies: 10 µM unless noted.
The subject of a further experiment is NCI/ADR-RES ovarian. Particulars: 10 µM unless noted.
A further experiment concerns T-47D breast. The following applies: 10 µM unless noted.
In another experiment the test system is BT-549 breast. The following applies: 10 µM.
The next experiment concerns HCC-2998 colon. The following applies: 10 µM unless noted.

As for `CCOC(=O)/C=C(\C)Nc1ccc(N/C(C)=C/C(=O)OCC)c2c1Oc1ccccc1O2`, the growth in the experiment with K-562 leukemia is 81.7%; in the experiment with MALME-3M melanoma, 107%; in the experiment on RXF 393 renal, 0.357% (active); in the experiment with SF-295 CNS it was 99.4%; in the experiment on UACC-257 melanoma, 109%; in the experiment with HCT-15 colon, 100%. In addition, the growth was 92.3% with UACC-62 melanoma; 94.4% in the experiment on LOX IMVI melanoma; 100% in the experiment on SK-MEL-2 melanoma; 124% in the experiment with TK-10 renal; 104% with ACHN renal; 102% in the experiment with A498 renal. In addition, the growth in the experiment on HL-60(TB) leukemia is 63.4%; in the experiment with MOLT-4 leukemia, 75.5%; with OVCAR-8 ovarian it was 96.7%; with OVCAR-4 ovarian, 114%; in the experiment on NCI/ADR-RES ovarian, 99.5%; in the experiment with T-47D breast, 103%. Besides, the growth is 102% in the experiment on BT-549 breast and 120% in the experiment with HCC-2998 colon.
As to `Nc1ncnc2c1c(C(=O)NO)cn2C1OC(CO)C(O)C1O` (stereo not drawn), the growth with K-562 leukemia was -3.31% (active); in the experiment with MALME-3M melanoma, -41.1% (active); in the experiment with RXF 393 renal it was -26.9% (active); with SF-295 CNS, -47.6% (active); with UACC-257 melanoma, -48% (active); in the experiment with HCT-15 colon, -9.1% (active). In addition, the growth in the experiment on UACC-62 melanoma was -86.1% (active); with LOX IMVI melanoma, -5.18% (active); in the experiment on SK-MEL-2 melanoma, -18.7% (active); in the experiment with TK-10 renal it was 6.25% (active); with ACHN renal it was -15.4% (active); in the experiment with A498 renal it was -30.1% (active). Moreover, the growth with HL-60(TB) leukemia was -43% (active); in the experiment with MOLT-4 leukemia it was -32.9% (active); in the experiment on OVCAR-8 ovarian, -20.2% (active); with OVCAR-4 ovarian, 0.579% (active); in the experiment with NCI/ADR-RES ovarian it was 2.24% (active); in the experiment on T-47D breast, -11.1% (active). Further, the growth with BT-549 breast is -0.861% (active); in the experiment on HCC-2998 colon, -38.7% (active).
Regarding `O1[As]2O[As]3O[As]1O[As](O2)O3`, the growth in the experiment with MALME-3M melanoma is -15% (active); with RXF 393 renal, -47.6% (active); in the experiment on SF-295 CNS it was 4.61% (active); with UACC-257 melanoma it was -22.1% (active); in the experiment with HCT-15 colon, -23.4% (active); in the experiment with UACC-62 melanoma, -53.3% (active). Also, the growth in the experiment with LOX IMVI melanoma was 0.399% (active); in the experiment on SK-MEL-2 melanoma, -34.8% (active); in the experiment on TK-10 renal it was 3.92% (active); in the experiment on ACHN renal it was 28%; with A498 renal it was 2.98% (active); with HL-60(TB) leukemia it was 1.06% (active). For the same compound, the growth in the experiment on MOLT-4 leukemia was 10.7%; with OVCAR-8 ovarian, 4.6% (active); in the experiment with OVCAR-4 ovarian, 26.1%; with NCI/ADR-RES ovarian it was 13.8%; in the experiment on T-47D breast it was 22.9%; in the experiment with BT-549 breast, -12.1% (active). Moreover, the growth in the experiment on HCC-2998 colon was 23.3%.
On to `ClCCN(CCCl)c1ccc(C=NCCc2c[nH]c3ccccc23)cc1`, for which the growth in the experiment with K-562 leukemia was 82.4%; with MALME-3M melanoma it was 76.7%; in the experiment on RXF 393 renal it was 56.1%; in the experiment with SF-295 CNS, 35.6%; in the experiment on UACC-257 melanoma it was 99.9%; with HCT-15 colon it was 90.3%. Besides, the growth in the experiment on UACC-62 melanoma was 56.9%; in the experiment on LOX IMVI melanoma it was 74.7%; in the experiment with SK-MEL-2 melanoma, 125%; in the experiment on TK-10 renal it was 88%; in the experiment with ACHN renal, 44.5%; with A498 renal, 1.98% (active). Besides, the growth with HL-60(TB) leukemia was 91%; in the experiment with MOLT-4 leukemia, 63.1%; with OVCAR-8 ovarian, 74.8%; in the experiment with OVCAR-4 ovarian, 92.9%; with NCI/ADR-RES ovarian it was 76.2%; in the experiment on T-47D breast, 80.6%. Also, the values for the growth in the experiment on BT-549 breast and in the experiment on HCC-2998 colon were 81.9% and 91.8%, respectively.
On to `CO[C@@H]([CH2][Hg][S]C#N)[C@@H]([CH2][Hg][S]C#N)OC`, for which the growth in the experiment on K-562 leukemia is 46.5%; with MALME-3M melanoma, 104%; in the experiment on RXF 393 renal, 57.8%; in the experiment on SF-295 CNS, 113%; in the experiment with UACC-257 melanoma it was 86.8%; with UACC-62 melanoma, 88.9%. The growth with SK-MEL-2 melanoma is 106%; in the experiment on TK-10 renal, 133%; with A498 renal it was 118%; in the experiment with HL-60(TB) leukemia it was 62.9%; with MOLT-4 leukemia, 101%; in the experiment on OVCAR-8 ovarian, 107%. In addition, the growth is 95.4% in the experiment on OVCAR-4 ovarian; 93.7% in the experiment on NCI/ADR-RES ovarian; 116% in the experiment with T-47D breast; 107% with BT-549 breast; 90.3% in the experiment with HCC-2998 colon.
In the case of `O=[N+]([O-])c1ccc(/C=C/C=C/c2ccc(S(=O)(=O)F)cc2)c(Cl)c1`, the growth was 96.1% with K-562 leukemia; 102% with MALME-3M melanoma; 92.2% in the experiment with RXF 393 renal; 93.1% with SF-295 CNS; 96.5% in the experiment with UACC-257 melanoma; 98% in the experiment on HCT-15 colon. In addition, the growth is 94.9% with UACC-62 melanoma; 102% with LOX IMVI melanoma; 84% with SK-MEL-2 melanoma; 108% in the experiment with TK-10 renal; 102% in the experiment with ACHN renal; 100% with A498 renal. In addition, the growth is 91.9% in the experiment with HL-60(TB) leukemia; 84.1% with MOLT-4 leukemia; 99% in the experiment on OVCAR-8 ovarian; 87.5% in the experiment on OVCAR-4 ovarian; 104% in the experiment with NCI/ADR-RES ovarian; 86.2% in the experiment with T-47D breast. The growth in the experiment with BT-549 breast was 100%; in the experiment on HCC-2998 colon, 106%.
As for `O=C1NC2(CCNCC2)Nc2ccccc21`, the growth in the experiment on MALME-3M melanoma was 117%; in the experiment on RXF 393 renal it was 111%; in the experiment with SF-295 CNS, 107%; in the experiment with UACC-257 melanoma, 85.7%; in the experiment with HCT-15 colon, 113%; with UACC-62 melanoma, 96.1%. The growth in the experiment on LOX IMVI melanoma was 102%; in the experiment on SK-MEL-2 melanoma, 98.1%; in the experiment on TK-10 renal, 98.3%; with ACHN renal, 110%; with A498 renal it was 95.5%; in the experiment on HL-60(TB) leukemia it was 95.6%. Moreover, the growth in the experiment on MOLT-4 leukemia was 84.7%; in the experiment with OVCAR-8 ovarian it was 84.4%; in the experiment on OVCAR-4 ovarian it was 116%; in the experiment on NCI/ADR-RES ovarian, 109%; in the experiment on T-47D breast, 109%; with BT-549 breast it was 108%. The growth in the experiment with HCC-2998 colon was 103%.
Turning to `Nc1c(Br)cc2c3c(cccc13)-c1ccccc1-2`, the growth in the experiment with K-562 leukemia is 38.3%; in the experiment with RXF 393 renal it was 80.2%; with SF-295 CNS, 74.5%; with UACC-257 melanoma it was 88.4%; in the experiment on HCT-15 colon, 49.3%; in the experiment on UACC-62 melanoma it was 81.2%. Moreover, the growth with LOX IMVI melanoma is 53.7%; in the experiment on SK-MEL-2 melanoma it was 64.4%; in the experiment on ACHN renal, 75.7%; with A498 renal, 70.5%; in the experiment on HL-60(TB) leukemia, 82.7%; with MOLT-4 leukemia, 53.8%. For the same compound, the growth in the experiment with OVCAR-8 ovarian is 70.9%; with OVCAR-4 ovarian, 62.1%; with NCI/ADR-RES ovarian it was 83.4%; with T-47D breast, 38.6%; in the experiment on BT-549 breast it was 91.8%; with HCC-2998 colon, 80.7%.
